# An excerpt weighted towards active compounds, which were near 3.8% of everything screened.
# HSF-1 act: increases HSF-1 driven luciferase reporter signal; NIH3T3-HGL HSF-1 luciferase reporter, MG132, 8 h; 100% = twice DMSO control signal; activation, % at 9 µM; hit rate 1.7% among 300,000; AID 504408;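 active means mean replicate activation of at least 50% with a set share of replicates each reaching 50%; inconclusive means only one of those two conditions met; inactive means mean below 50% and too few replicates reaching it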;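 further: 0% = median of the neutral control wells and 100% = twice that signal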
# Wnt bcat act: activates Wnt/beta-catenin signaling in a reporter cell assay. activator, plate reader. activation, % at 9.35 µM. hit rate 1.2% among 300,000. AID 743398; in the data active means activation above about 30%, passing the limit was not always enough; inconclusive means no clear call, values can overlap the other calls;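 further: 0% = neutral control wells and 100% = positive control wells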
# HSF1 inhib: HSF1 inhibition; NIH3T3-HGL HSE-luciferase, MG132-induced, luminescence 8 h; stronger effect = lower value; hit rate 0.77% among 300,000; activity change, negative = inhibition, % at 7.5 µM (by protocol); AID 2098;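 active means more than half of replicate wells show activity change below -50%, luminescence cut by over half; inconclusive means some wells, but at most half, below -50%; inactive means no replicate well below -50%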;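 further: luciferase reports HSF-1 transcriptional activity via heat shock element; 0% = median of DMSO wells and -100% = zero luminescence signal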
# esBAF inh: SWI/SNF esBAF complex inhibition; mouse ES cells, Bmi1-luciferase knock-in reporter, 24 h; 100% = twice the neutral-well signal; reporter increase, % at 12.5 µM; hit rate 2% among 350,000; AID 602393; in the data active means activation above about 40%; inconclusive means no clear call, values can overlap the other calls;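 further: 0% = median of the plate's neutral control wells and 100% = double that signal; a rise in the Bmi1 reporter signal indicates esBAF inhibition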
# MITF act: increases MITF-driven TRPM1 promoter luciferase signal | hit rate 0.75% among 300,000 | SK-MEL-5 TRPM1-promoter luciferase, 24 h; % of positive control, neutral wells = 0 | activation, % at 12.5 µM;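 active means mean activation of at least 80% with every replicate also reaching 80%; inconclusive means mean reaches 80% but some replicate falls short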;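 further: 0% = neutral control wells and 100% = parthenolide positive control wells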
# An asterisk follows results filed as active; ? = inconclusive; · = no result given.
SMILES,HSF-1 act,Wnt bcat act,HSF1 inhib,esBAF inh,MITF act
O=C(COC(=O)c1c2c(nc3ccccc13)/C(=C\c1ccco1)CC2)NC1CCCC1,·,-3,·,12,-3
Clc1cccc(Cl)c1CSc1cc2c(nn1)-c1ccccc1CC2,30,30,5,17,59
Clc1ccc(-n2nnc(-c3cccnc3)n2)cc1Cl,13,32*,-2,83*,71
COc1ccc(C2=NNC(=O)C2(C)Br)cc1 (configuration not stated),·,51*,·,·,-5
O=C(Nc1ncc(Cc2cccc(Cl)c2)s1)c1cccs1,21,·,28,47*,60
Cc1cccc(Oc2coc3cc(OC(=O)c4cc5ccccc5oc4=O)ccc3c2=O)c1,19,·,8,54*,42
Cc1noc(C)c1S(=O)(=O)N(C)C[C@H]1Oc2ccc(NS(=O)(=O)c3cn(C)cn3)cc2C(=O)N([C@@H](C)CO)C[C@H]1C,·,·,·,-1,·
Cc1ccc2c(c1)sc1nc(=O)n(-c3ccc(Cl)c(Cl)c3)c(=O)n12,·,-2,·,3,12
COc1ccc2cc(C(=O)N3CCN(C)CC3)[nH]c2c1,6,17,7,23,44
Brc1ccc(/C=N/Nc2ccccc2)cc1,-7,11,-5,·,84*
CN(C)Cc1c(-c2ccc(Cl)cc2)nc2ccccn12,49,-3,20,34,62
Cc1ccc(NC(=O)Nc2ccc(F)cc2)nc1,30,·,0,·,82*
Cc1sc(NC(=S)Nc2ccc(F)cc2)c(C(N)=O)c1C,-20,0,-4,·,3
Cc1cc(OCC(F)(F)C(F)(F)C(F)(F)C(F)F)nc(N)n1,9,29,13,50*,·
CCOC(=O)C1(CCOc2ccccc2)CCN(Cc2cccc(F)c2)CC1,1,-8,2,-5,-11
COc1ccc(CNC(=O)c2ccc(Br)cc2)cc1,29,5,8,·,·
CO[C@@H]1CN(C)C(=O)c2cc(NC(=O)Nc3ccccc3F)ccc2OC[C@H](C)N(Cc2ccccc2C(=O)O)C[C@@H]1C,·,·,·,-1,·
S=C(Nc1ccc2nsnc2c1)N1CCCC1,75*,10,41,81*,53
COc1ccc(NC(=O)N(C)C[C@H]2Oc3ccc(NS(=O)(=O)c4c(C)noc4C)cc3CC(=O)N([C@@H](C)CO)C[C@H]2C)cc1,·,·,·,-1,·
CCOC(=O)N1CCN(S(=O)(=O)N2CCCC(C(=O)NCCc3ccc(C)cc3)C2)CC1 (configuration not stated),-1,6,3,1,1
CCOC(=O)C1CCN(C(=O)COc2cc(C)c(Br)cc2C)CC1,-71,-2,-63*,1,-1
CCSc1nc2ccccc2n1C(=O)/C=C/c1ccc(OC)c(OC)c1,82*,-15,33,-9,-76
COc1ccc([C@H]2CC(=O)C=C(c3cccc(C#N)c3)C2)cc1,·,-6,·,45*,22
COc1ccc(-c2ccc(C#N)c(SCC(=O)Nc3sc4c(c3C#N)CCC4)n2)cc1OC,53*,·,37,-6,38
CCOc1ccc(/C=N/Nc2ccccn2)cc1OC,28,14,13,·,58
SMILES,HSF-1 act,Wnt bcat act,HSF1 inhib,esBAF inh,MITF act
Cc1ccc(-n2nc(C)c3cc(C(=O)O)sc32)cc1,-76,-1,-69*,6,-3
C/C(=N\OC(=O)c1ccccc1)c1cc(-c2ccc(Cl)cc2)no1,0,·,15,7,65
c1ccc(-c2cc3ccccc3cn2)cc1,·,48*,·,62*,63
O=C(Nc1ccc2c(c1)OCCO2)c1ccccc1Cl,·,40*,·,-10,·
CCOc1ccc(CCNC(=O)c2nn(C)c3c2CS(=O)(=O)c2ccccc2-3)cc1OCC,-6,-1,-7,4,7
C[C@H](CO)N1C[C@H](C)[C@@H](CN(C)C(=O)C2CCC2)Oc2ncc(C#CC(C)(C)O)cc2C1=O,·,·,·,1,·
Cc1nn(-c2ccccc2)nc1C(=O)NN,33,36*,6,4,0
COC(=O)c1cccc(Cn2cc([N+](=O)[O-])cn2)c1,22,·,3,·,·
